Assay [1] can be described thus: optical density shifts of acrAB sulA E. coli – strain DRC41, OD650, 48 h, E. coli filamentation inducer project, primary screen (AID 1152).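 Further: E. coli MC1000 strain DRC41 lacking acrAB efflux pump and sulA.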 To be noted: higher = more signal, called active from +8 up or from −8 down.
Assay [2] in a line: probe aLefty1 binding on compound microarray – biochemical, small-molecule microarray, 635/667 nm fluorescence, primary screen (AID 1153).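 Further: score merges spot fluorescence with signal-to-noise ratio from the scanned slide images.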 To be noted: higher = more signal.
A short description of assay [3]: plasmodial surface anion channel blockers, osmotic lysis – cell-based, P. falciparum Indochina, OD700, 1 h, primary screen (AID 1154). The following applies: P. falciparum Indochina infected RBC osmotic lysis, higher = more signal, called active from +8 up or from −8 down.
Assay [4] is described as follows: plasmodial surface anion channel blockers, osmotic lysis – cell-based, P. falciparum Indochina, OD700, 2 h, primary screen (AID 1155).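 Further: lysis reports solute entry through the parasite surface anion channel PSAC.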 The following applies: P. falciparum Indochina infected erythrocytes, higher = more signal, called active from +8 up or from −8 down.
A short description of assay [5]: changes in parasitized red cell lysis, either direction – P. falciparum Indochina, OD700, 3 h, PSAC antagonist project, primary screen (AID 1156). The following applies: P. falciparum-infected erythrocytes, osmotic lysis, higher = more signal, called active from +8 up or from −8 down.
Assay [6] in a line: plasmodial surface anion channel blockers, osmotic lysis – cell-based, P. falciparum Indochina, OD700, 18 h, primary screen (AID 1157). The following applies: P. falciparum Indochina infected erythrocytes, osmotic lysis OD700, 18 h; higher = more signal, called active from +8 up or from −8 down.
The nature of assay [7]: S6 kinase pathway phospho-S6 level changes – cell-based, A549, cytoblot, luminescence, serum-stimulated, primary screen (AID 1158).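 Further: serum-stimulated A549 lung adenocarcinoma cells; signal is phosphorylated S6 detected by cytoblot immunostaining with HRP secondary.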 The following applies: 5 h, higher = more signal.
Assay [8] has as its target NADPH oxidase 2 (Homo sapiens) (UniProt P04839). Kind of assay: compounds shifting NOX2 Amplex Red fluorescence – cell-based, HEK293-NOX2, PMA-stimulated, NOX inhibitor project, primary screen (AID 1159). Further: test concentration not given here. To be noted: 45 min, higher = more signal, called active from +8 up or from −8 down.
Assay [9] deals with NADPH oxidase 4 (Homo sapiens) (UniProt Q9NPH5). Kind of assay: compounds shifting NOX4 Amplex Red fluorescence – cell-based, HEK293-NOX4, tetracycline-induced, NOX inhibitor project, primary screen (AID 1160). The following applies: HEK293-NOX4, Amplex Red H2O2 fluorescence, 45 min; higher = more signal, called active from +8 up or from −8 down.
Sequence of NADPH oxidase 4 (Homo sapiens) (Q9NPH5 whole entry, looked up): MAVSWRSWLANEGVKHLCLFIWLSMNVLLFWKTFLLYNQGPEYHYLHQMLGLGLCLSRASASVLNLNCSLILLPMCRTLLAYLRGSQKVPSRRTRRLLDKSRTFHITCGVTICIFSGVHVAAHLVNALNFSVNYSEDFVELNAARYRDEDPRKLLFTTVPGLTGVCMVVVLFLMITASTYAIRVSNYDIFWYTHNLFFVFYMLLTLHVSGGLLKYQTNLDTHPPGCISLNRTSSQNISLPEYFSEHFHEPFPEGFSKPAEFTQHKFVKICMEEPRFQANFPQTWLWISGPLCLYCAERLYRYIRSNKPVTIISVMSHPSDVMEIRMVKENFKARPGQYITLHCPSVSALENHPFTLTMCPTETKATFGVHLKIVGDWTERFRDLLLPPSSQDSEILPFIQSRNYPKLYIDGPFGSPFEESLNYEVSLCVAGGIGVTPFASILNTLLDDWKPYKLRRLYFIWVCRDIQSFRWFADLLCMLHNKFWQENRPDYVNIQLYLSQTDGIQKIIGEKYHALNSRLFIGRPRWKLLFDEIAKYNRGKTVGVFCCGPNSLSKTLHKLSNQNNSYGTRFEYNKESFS
The target in assay [10] is NADPH oxidase 5 (Homo sapiens) (UniProt Q96PH1). Kind of assay: compounds shifting NOX5 Amplex Red fluorescence – cell-based, HEK293-NOX5, NOX inhibitor project, primary screen (AID 1161). To be noted: HEK293-NOX5, ionomycin, 45 min, higher = more signal.
Sequence of NADPH oxidase 5 (Homo sapiens) (Q96PH1 whole entry, looked up): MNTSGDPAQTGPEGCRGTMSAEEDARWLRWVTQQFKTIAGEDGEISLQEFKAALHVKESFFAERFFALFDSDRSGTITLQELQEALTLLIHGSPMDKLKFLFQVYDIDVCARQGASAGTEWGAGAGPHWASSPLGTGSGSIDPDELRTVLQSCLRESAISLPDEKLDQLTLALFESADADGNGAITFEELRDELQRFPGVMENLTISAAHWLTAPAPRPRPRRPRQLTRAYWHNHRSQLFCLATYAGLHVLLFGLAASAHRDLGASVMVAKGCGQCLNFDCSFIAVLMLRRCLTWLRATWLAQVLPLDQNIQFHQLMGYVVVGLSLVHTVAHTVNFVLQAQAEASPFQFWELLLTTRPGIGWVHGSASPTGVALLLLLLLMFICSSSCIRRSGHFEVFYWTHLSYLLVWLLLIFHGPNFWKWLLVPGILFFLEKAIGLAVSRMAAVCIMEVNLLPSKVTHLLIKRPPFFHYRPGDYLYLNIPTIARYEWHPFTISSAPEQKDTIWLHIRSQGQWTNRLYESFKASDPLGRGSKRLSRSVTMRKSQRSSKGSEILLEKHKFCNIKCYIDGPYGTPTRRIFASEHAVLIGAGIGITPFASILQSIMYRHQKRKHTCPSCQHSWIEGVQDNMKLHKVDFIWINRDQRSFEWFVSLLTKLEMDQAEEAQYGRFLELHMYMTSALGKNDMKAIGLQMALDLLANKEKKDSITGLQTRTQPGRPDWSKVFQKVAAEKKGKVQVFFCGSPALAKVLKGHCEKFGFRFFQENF
A short description of assay [11]: compound effects on lung adenocarcinoma cell viability – A549, calcein-AM fluorescence, 48 h, basal, profiling panel (AID 1162). Further: test concentration not given here. The following applies: higher = more signal.
A short description of assay [12]: compound effects on differentiated 3T3-L1 adipocyte viability – cell-based, 3T3-L1 adipocytes, calcein-AM fluorescence, 48 h, basal, profiling panel (AID 1163). Further: test concentration not given here. To be noted: 3T3-L1 adipocytes viability, higher = more signal.
Assay [13] in a line: compound effects on hepatocellular carcinoma cell viability – HepG2, calcein-AM fluorescence, 48 h, basal, profiling panel (AID 1164). Further: test concentration not given here. To be noted: higher = more signal.
A short description of assay [14]: compound effects on multiple myeloma cell viability – MM1S, calcein-AM fluorescence, 48 h, basal, profiling panel (AID 1165).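 Further: viability of MM1S multiple myeloma cells under basal unstimulated conditions; test concentration not given here.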 To be noted: higher = more signal.
Assay [15] is described as follows: calcein-AM signal in unstimulated myeloma cells – cell-based, calcein-AM fluorescence, 48 h, PK04 Diversity Set, profiling panel (AID 1166).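 Further: cells grown under basal conditions without added stimulus; test concentration not given here.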 To be noted: RPMI8226 myeloma viability, higher = more signal.
Assay [16] can be described thus: JC-1 mitochondrial signal, unstimulated HepG2 cells – cell-based, JC-1 fluorescence, 24 h, 100 nL compound, profiling panel (AID 1167). Further: test concentration not given here. To be noted: HepG2 mitochondrial potential, higher = more signal.
Assay [17] can be described thus: JC-1 mitochondrial signal, unstimulated adipocytes – cell-based, JC-1 fluorescence, 3T3-L1 adipocytes, 24 h, 100 nL compound, profiling panel (AID 1168). Further: test concentration not given here. The following applies: JC-1 mitochondrial fluorescence, higher = more signal, called active from +8 up or from −8 down.
Assay [18] in a line: JC-1 mitochondrial signal, unstimulated myeloma cells – cell-based, JC-1 fluorescence, RPMI8226, 24 h, 100 nL compound, profiling panel (AID 1169). Further: test concentration not given here. To be noted: JC-1 mitochondrial potential fluorescence, higher = more signal.
Assay [19] in a line: JC-1 mitochondrial signal, unstimulated MM1S myeloma – cell-based, JC-1 fluorescence, 24 h, 100 nL compound, profiling panel (AID 1170). Further: test concentration not given here. The following applies: MM1S mitochondrial potential, higher = more signal.
Assay [20] can be described thus: resazurin metabolic signal in A549 cells – cell-based, resazurin fluorescence, 24 h, PK04 Diversity Set, profiling panel (AID 1171). Further: test concentration not given here. The following applies: A549 viability, higher = more signal, called active from +8 up or from −8 down.

The source made the active and inactive calls.

Sequence of NADPH oxidase 2 (Homo sapiens) (P04839 whole entry, looked up): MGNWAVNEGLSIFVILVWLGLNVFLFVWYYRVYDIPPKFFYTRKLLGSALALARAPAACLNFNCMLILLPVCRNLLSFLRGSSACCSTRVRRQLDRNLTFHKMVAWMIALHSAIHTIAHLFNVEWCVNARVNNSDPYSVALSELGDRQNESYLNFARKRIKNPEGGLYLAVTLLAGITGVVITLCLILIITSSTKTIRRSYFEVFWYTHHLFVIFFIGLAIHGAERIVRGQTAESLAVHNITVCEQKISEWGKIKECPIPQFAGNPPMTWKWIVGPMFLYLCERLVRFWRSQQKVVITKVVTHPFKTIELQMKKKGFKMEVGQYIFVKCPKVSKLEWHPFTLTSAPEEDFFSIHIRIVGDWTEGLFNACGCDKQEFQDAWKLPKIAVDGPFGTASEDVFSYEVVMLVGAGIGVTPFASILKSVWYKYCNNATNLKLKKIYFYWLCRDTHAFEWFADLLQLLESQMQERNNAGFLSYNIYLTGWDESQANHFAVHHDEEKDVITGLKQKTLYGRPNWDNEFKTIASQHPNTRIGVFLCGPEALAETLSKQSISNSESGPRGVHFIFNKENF

For `COc1ccc(C(O)C2C=CC3C(=O)N(c4ccccc4)C(=O)C3N2Nc2ccc(C(C)C)cc2)c2ccccc12` (stereo not given), the z-score in assay [1] was -0.534 (inactive); in assay [3], 1.68 (inactive); in assay [4], 1.35 (inactive); in assay [5], 0.155 (inactive); in assay [6], 1.27 (inactive); in [7] it was -1.09. The z-score was 0.373 (inactive) in assay [8]; -2.59 (inactive) in assay [9]; -3.17 in assay [10]; 0.181 in assay [11]; -0.946 in assay [12]; 0.301 in assay [13]. The z-score in assay [14] was -0.419; in [15], 0.129; in assay [16], -0.783; in assay [17], 0.0228 (inactive); in assay [18], -0.293; in assay [19] it was -0.154. Moreover, the z-score in assay [20] is -0.64 (inactive). Also, the composite z-score in assay [2] was 0.4.
In the case of `Cc1ccc(S[C@]2(C(=O)NC(C)C)CC(=O)N(Cc3ccccc3Cl)[C@@H]2c2ccc(CO)cc2)cc1`, the z-score in [1] was -1.03 (inactive); in [3], 3.11 (inactive); in [4], 0.0285 (inactive); in assay [5] it was 1.5 (inactive); in assay [6], 0.253 (inactive); in assay [7], -0.026. Also, the z-score in assay [8] is -0.984 (inactive); in assay [9], -1.19 (inactive); in assay [10], -0.486; in assay [11] it was 0.175; in assay [12] it was 0.35; in [13], -0.12. The z-score is -0.387 in assay [14]; -2.06 in assay [15]; -0.142 in [16]; -0.397 (inactive) in [17]; -0.0618 in [18]; 0.551 in assay [19]. Moreover, the z-score in assay [20] was 0.232 (inactive). Besides, the composite z-score in [2] was determined as 0.0509.
On to `COc1ccc(C(=O)Nc2cccc(CN3C(=O)[C@]4(O[C@H](CCn5cc([C@H](O)c6ccccc6)nn5)[C@@H]([Si](C)(C)c5ccc(OC)cc5)[C@@H]4C)c4ccccc43)c2)cc1`, for which the z-score is 0.959 (inactive) in [1]; 1.23 (inactive) in assay [3]; 0.0918 (inactive) in assay [4]; 1.82 (inactive) in assay [5]; -0.209 (inactive) in assay [6]; 0.871 in assay [7]. Further, the z-score in assay [8] is -0.498 (inactive); in assay [9], 0.245 (inactive); in assay [10], -0.305; in assay [11], -1.17; in assay [12] it was 0.408; in [13] it was -2.1. Besides, the z-score was -3.03 in assay [14]; -2.99 in assay [15]; 2.27 in [16]; -0.386 (inactive) in assay [17]; -0.989 in assay [18]; -1.12 in [19]. In addition, the z-score in [20] was -2.56 (inactive). In addition, the composite z-score in assay [2] came out at 0.051.
Regarding `Cc1cccc([C@H]2C[C@H]3C(Br)=C[C@@H]2C(=O)[C@]32CO2)c1`, the z-score is -0.227 (inactive) in assay [1]; 0.969 (inactive) in assay [3]; 0.323 (inactive) in [4]; 0.463 (inactive) in [5]; 0.06 (inactive) in assay [6]; 0.209 in assay [7]. Besides, the z-score in assay [8] was 0.7 (inactive); in [9], -0.00866 (inactive); in [10], -0.854; in [11], -0.798; in assay [12], 0.0171; in assay [13] it was -1.24. Further, the z-score in assay [14] is -3.14; in assay [15], -2.72; in assay [16], -0.565; in assay [17], 0.404 (inactive); in [18] it was -0.837; in assay [19], -0.262. Moreover, the z-score in assay [20] was -0.581 (inactive). Besides, the composite z-score in [2] is -0.147.
For the compound `CN1C(=O)[C@@H]2[C@@H](CC(COc3ccccc3)=C([C@H](O)CCc3ccccc3)[C@@H]2CO)C1=O`, the z-score in [1] is 2.03 (inactive); in [3], 29.5 (active); in assay [4], 21.6 (active); in assay [5], -0.0433 (inactive); in assay [6], 1.43 (inactive); in assay [7], 0.867. The z-score in [8] was -0.561 (inactive); in [9], 0.867 (inactive); in assay [10], 0.199; in assay [11], 1.9; in assay [12], -0.13; in [13], 0.943. The z-score in [14] was 0.445; in [15] it was -0.388; in [16], 0.397; in assay [17], 0.813 (inactive); in [18], -0.274; in assay [19], 0.472. In assay [20], the z-score was -0.123 (inactive). The same compound had a composite z-score in assay [2] of -0.328.
Regarding `O=c1cccc(-c2ccc(F)cc2)o1`, the z-score in assay [1] is -0.527 (inactive); in [3] it was 1.74 (inactive); in assay [4] it was 0.624 (inactive); in [5], -0.099 (inactive); in [6], 0.832 (inactive); in [7] it was -0.387. The z-score in assay [8] was 0.227 (inactive); in assay [9], -1.19 (inactive); in assay [10], -0.184; in [11] it was -0.562; in assay [12], 0.616; in assay [13] it was -0.606. In addition, the z-score in [14] was -0.0871; in assay [15] it was -0.913; in [16], 0.0366; in assay [17], 0.5 (inactive); in assay [18], 0.036; in assay [19], -0.0644. The z-score in [20] is -0.0964 (inactive). Further, the composite z-score in assay [2] is 0.0367.
As to `COc1ccc([Si](C)(C)[C@H]2[C@H](CCO)O[C@@]3(C(=O)N(Cc4ccccc4)c4ccc(N5CCOC5=O)cc43)[C@@H]2C)cc1`, the z-score in assay [1] is -0.261 (inactive); in assay [3], 5.86 (inactive); in [4] it was 1.9 (inactive); in [5] it was -0.307 (inactive); in assay [6], 0.913 (inactive); in assay [7], 0.577. The z-score is -1.36 (inactive) in assay [8]; 1.71 (inactive) in assay [9]; 2.27 in assay [10]; -0.119 in assay [11]; -0.325 in assay [12]; -2.09 in [13]. The z-score was -2.13 in [14]; -3.4 in assay [15]; -0.203 in assay [16]; 0.69 (inactive) in assay [17]; -1.11 in assay [18]; -1.68 in assay [19]. Further, in assay [20], the z-score was -1.94 (inactive). Further, the composite z-score in assay [2] was -0.0025.
With `COCCOC(=O)N1C(=O)[C@@]2(c3cc(C#CCC(C(=O)OC)C(=O)OC)ccc31)[C@H](c1ccc(O)cc1)N1[C@H](c3ccccc3)[C@H](c3ccccc3)OC(=O)[C@H]1[C@@H]2C(=O)NC[C@H](O)c1ccccc1`, the z-score in [1] was 1.47 (inactive); in assay [3], 1.67 (inactive); in [4], 0.223 (inactive); in [5], -5.49 (inactive); in assay [6], -0.0973 (inactive); in assay [7] it was -0.158. Moreover, the z-score is 1.72 (inactive) in assay [8]; 0.876 (inactive) in assay [9]; 1.32 in [10]; -0.61 in assay [11]; 0.0453 in [12]; -0.0754 in assay [13]. The z-score in assay [14] was -1.92; in assay [15], -4.3; in assay [16], -0.689; in assay [17] it was -1.16 (inactive); in [18], -1.08; in assay [19], -0.91. Moreover, the z-score in [20] is 0.691 (inactive). The same compound came in with a composite z-score in [2] of -0.159.
Take `COCCOC(=O)N1C(=O)[C@@]2(c3cc(C#CCNC(N)=O)ccc31)[C@H](c1ccc(O)cc1)N1[C@H](c3ccccc3)[C@H](c3ccccc3)OC(=O)[C@H]1[C@@H]2C(N)=O`: the z-score was 0.847 (inactive) in assay [1]; 0.646 (inactive) in assay [3]; 0.783 (inactive) in assay [4]; -0.158 (inactive) in [5]; 0.386 (inactive) in [6]; 0.285 in assay [7]. For the same compound, the z-score in assay [8] was 0.37 (inactive); in assay [9], 0.163 (inactive); in assay [10], 0.361; in assay [11], 1.66; in [12], -0.654; in assay [13], 0.405. For the same compound, the z-score in assay [14] was 0.337; in assay [15], -0.933; in assay [16], 2.07; in assay [17] it was -0.0574 (inactive); in assay [18] it was -0.932; in assay [19], -0.139. The z-score in [20] was 0.934 (inactive). The composite z-score in assay [2] was -0.67.

Values taken from PubChem BioAssay.
